Screens deposited in PubChem BioAssay by several laboratories.
Sampled rows, rich in hits. Any-hit rate of the full collection: about 1.9%.
NSD2 inh = NSD2 histone methyltransferase inhibitors, primary screen, biochemical, AlphaScreen, single concentration, set 2; NSD2 peptide methylation, 120 min; 0.54% of 310,000 active; inhibition, % at 12.5 µM; in the data active means inhibition above about 50%
CaV13 ICDI inh = Disruptors of the CACNA1D IQ motif to Ca2+-dependent inactivation inhibitor domain association, primary screening, Förster resonance energy transfer in intact living …. inhibition, % at 12.3 µM. 0.098% of 340,000 active. HEK cells, CFP/YFP FRET ICDI-IQ, plate reader, 10 min; percent FRET-ratio fall versus neutral wells;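 active means mean replicate inhibition of at least 30% and at least 1% of replicates passing that level; inconclusive means only one of the two criteria is met; inactive means neither criterion is met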
N-glyco inh = increase of ERlucT glycosylation luciferase signal, primary screen, N-linked glycosylation inhibitor project, D54 ERlucT cells, luminescence, set 2. D54 ERlucT glycosylation luciferase reporter, 24 h; percent of 100 nM tunicamycin response. reporter increase, % at 12.5 µM. 0.23% of 360,000 active. AID 588692, 2011;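 active means mean luciferase reporter signal, scaled so untreated is 0 and the glycosylation-blocking control 100, at or above a set limit in every replicate; inconclusive means mean reaches the limit but not every replicate does; inactive means mean below the limit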;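 further: luciferase carries N-glycosylation sites so blocking glycosylation raises the light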
ATG4B inh = ATG4B protease inhibitors, primary screen, biochemical, fluorescence, uHTS; Cysteine protease ATG4B (Homo sapiens), Q9Y4P1; ATG4B cleavage of LC3-PLA2, NBD-HPC fluorescence, 1 h; inhibition, % at 8.33 µM; 0.51% of 340,000 active; in the data active means inhibition above about 40%
Pemphigus Ab inh = inhibitors of pemphigus antibody binding to DSG3, primary screen, biochemical, bead-based, flow cytometry, scFv-GFP; 0.48% of 310,000 active; AID 588358, 2011; Desmoglein-3 (Homo sapiens), P32926; DSG3-coupled beads, scFv-anti-DSG3-GFP binding; hits give low values; binding (percent of control), % at 10 µM;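 active means binding more than 3 SD below its plate's average and above zero; inconclusive means below that plate limit but binding exactly zero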;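 further: hits lower antibody fragment binding to DSG3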
Vif inh = HIV Vif self-association inhibitors, primary screen, imaging, HEK293T, single point. HEK293T cells, Vif self-association by quenched fluorescence, 24 h. inhibition, % at 7.49 µM. 0.35% of 340,000 active. AID 602346, 2012; in the data active means inhibition above about 50%, passing the limit was not always enough; inconclusive means no clear call, values can overlap the other calls; inactive means below about 31%
A number is an active result; – = inactive; ? = inconclusive; · = not tested or not shown; + = active, no number.

SMILES	NSD2 inh	CaV13 ICDI inh	N-glyco inh	ATG4B inh	Pemphigus Ab inh	Vif inh
COc1cc(OC)cc(C(=O)Nc2cc(-c3cn4cccnc4n3)ccc2C)c1	–	–	–	–	-10.7	–
S=C(NCCc1ccccc1)NC1CCC(NC(=S)NCCc2ccccc2)CC1 (stereo not drawn)	–	–	–	–	71	–
c1ccc(CNc2ccc(CNc3ncn[nH]3)cc2)cc1	–	–	–	–	–	–
CCOC(=O)C1=C(C)NC(=O)NC1	·	–	–	–	–	74
Nc1ccn(Cc2ccccc2F)n1	–	–	–	–	–	–
CCc1ccc(CNCc2ccc(F)cc2)cc1	–	–	–	–	·	–
O=[N+]([O-])c1ccc(CN2CCN(c3nc4ccccc4s3)CC2)cc1	–	–	–	–	–	–
Cn1nc(C(=O)Nc2cccc(S(=O)(=O)N3CCOCC3)c2)c2ccccc2c1=O	–	–	–	–	·	–
CC(=O)c1cccc(NC(=S)NC(=O)C(C)C)c1	·	–	–	–	–	87
Cc1cc(O)c(Sc2ncn[nH]2)cc1NS(=O)(=O)c1ccc(Cl)cc1	–	–	–	–	–	–
Cc1cc(-c2nc3ncccc3o2)ccc1NC(=S)NC(=O)C(C)C	–	–	–	–	54	–
COc1cc(/C=N/Nc2ccc(S(N)(=O)=O)cc2[N+](=O)[O-])cc(OC)c1O	–	–	–	–	83	–
COc1cc(NC(=O)COc2ccccc2Cl)ccc1NC(=O)c1cccs1	–	–	–	–	6.8	–
CCCc1cc(=O)oc2cc(OCC(=O)N3CCOCC3)c(Cl)cc12	–	–	–	–	–	–
CC(C)C[C@H](NC(=O)N1CCOCC1)C(=O)N1CCC[C@H]1C(=O)NCc1ccccc1	·	–	·	·	·	·
COC(=O)CN1C(=O)C2(OCCCO2)c2cc(Br)ccc21	–	–	–	–	–	–
Cn1nc(C(F)(F)F)c(/C=N/OC(=O)c2ccccc2)c1SCc1ccccc1Cl	–	–	55.0	–	·	–
O=C(Cc1cccc2ccccc12)NN1C(=O)C2C(C1=O)C1C=CC2C12CC2 (stereo not drawn)	–	–	–	–	–	–
NNC(=O)c1ccc2[nH]c3c(c2c1)CCCC3	–	–	–	–	–	–
Cc1ccc(C(=O)OCC(=O)Nc2cccc(S(=O)(=O)NC3=NCCCCC3)c2)c(C)c1	–	–	–	–	74.2	–
COc1ccc([C@@H]2[C@@H]3C(=O)N(C(C)(C)C)C(=O)[C@@H]3[C@]3(Cc4ccccc4)C(=O)N(c4cccc(C)c4)C(=O)N23)cc1	·	–	56	–	–	–
COc1ccccc1OC(=O)Nc1ccc(Cl)cc1	–	–	–	–	–	–
CCN1/C(=C/c2ccc3cc(C)ccc3[n+]2CC)Sc2cc(C)c(C)cc21	161	–	–	–	–	·
NC(=O)c1nsc(C(=O)N(c2cccc(F)c2)C(C(=O)NC2CCCC2)c2ccco2)c1N (stereo not drawn)	–	–	–	–	–	–
O=C1c2ccccc2C(=O)c2c(O)c(O)cc(O)c21	·	–	–	–	–	–
SMILES	NSD2 inh	CaV13 ICDI inh	N-glyco inh	ATG4B inh	Pemphigus Ab inh	Vif inh
CCOc1ccc(/C=N/NC(=O)c2cc3c(OC)cccc3[nH]2)cc1	·	–	50	–	–	–
CSc1nsc2nc(=O)c(/C=C3\C=Nc4ccccc43)c(N)n12	–	–	–	–	–	–
CCCCCC(=O)Nc1nc(C)c(-c2csc(Nc3cc(Cl)ccc3OC)n2)s1	·	–	–	–	79	–
CC(=O)Nc1ccc(NC(=O)CSc2nnc(-c3ccc4c(c3)OCO4)o2)cc1	–	–	–	–	-15	·
NC(=O)COC(=O)CSc1cccc2cccc(Cl)c12	·	·	–	–	–	–
COC(=O)c1cc(NC(=O)c2ccccc2)c(=O)oc1C	–	–	–	–	–	–
Cc1ccc(S(=O)(=O)N2CCCN(S(=O)(=O)c3ccc(C)cc3)CC2)cc1	–	–	–	–	·	–
c1ccc(C[n+]2cccc3c4ccccc4ccc32)cc1	–	–	–	–	–	53
COc1ccc(C(C)=O)cc1COc1cc(C)c(Cl)c(C)c1	–	–	–	–	–	–
CC(=Cc1ccccc1)C=C1SC(=S)N(CCCC(=O)Nc2ccc(C(=O)O)c(O)c2)C1=O	·	–	–	·	·	·
COc1cc(C(=O)NC2CCN(C)CC2)ccc1Nc1ncc2c(n1)N(C1CCCC1)CCC(=O)N2C(C)C	·	·	59	–	–	–
O=C(NCCCc1ccccc1)c1cc(COc2ccc(F)cc2Cl)on1	–	–	–	–	35	–
C[C@H]1[C@H](C)CC[C@]2(C(=O)O)CC[C@]3(C)C(=CC[C@@H]4[C@@]5(C)CC[C@H](O)C(C)(C)[C@@H]5CC[C@]43C)[C@H]12	·	–	–	–	–	–
O=S(=O)(Nc1cc(Sc2ncn[nH]2)c(O)c2ccccc12)c1ccccc1	+	–	–	–	·	–
O=C(O)c1ccc(-n2nnnc2SCc2ccccc2F)cc1	·	–	–	–	·	–
Cc1cc(C)nc(Nc2ccc(C(=O)O)cc2)n1	–	·	–	–	–	58
COc1ccc(CCNC(=O)[C@@H](NC(N)=O)C(C)C)cc1	–	–	–	–	–	50.6
O=C(C1=NN(c2ccccc2)C2C(=O)N(c3ccccc3)C(=O)C12)c1ccccc1 (stereo not drawn)	–	+	–	–	–	–
Cc1[nH][nH]c(=O)c1C(c1c(C)[nH][nH]c1=O)c1cn(Cc2ccc(Cl)c(Cl)c2)c2ccccc12	98	–	–	–	–	–
O=C(NCCc1ccc(Cl)cc1)c1cc(=O)[nH]c2ccccc12	–	–	–	–	·	–
Cc1ccc(C)c(OCC(O)CN2CCN(CCN3C(=O)c4cccc5cccc(c45)C3=O)CC2)c1 (stereo not drawn)	–	–	57	–	–	–
O=C(Cn1cnc([N+](=O)[O-])c1)Nc1ccc(Cl)cc1Cl	–	–	–	·	–	64
Clc1ccc(C2Nc3cccc4cccc(c34)N2)c(Cl)c1	–	–	–	–	–	–
CCOc1ccc(Cc2c(Cl)nc(SC)nc2N(C)C)cc1	–	·	–	–	·	–
